{
  "source": "the supplement of paper PMC8728848",
  "binders": {"B1": {"name": "Tap1 (Sordaria macrospora), Q50IV4 (protein)", "chain": "MSHHHHHHHHYTLHLRLINDTSDTLTLVEQTSWWGKNTIWSQVRSTGVHVLSMAASGSSGMLRFQTSKGDFFAVAVGVHNYKRWCDVLVDTADEAPLTKLHPKYYDDKDAKYQALWAQASEFEAKSKSGKTVRIKFYQADGNVLRATVEYL"}},
  "assay_in_all_cases": "glycan array binding signal (z-score within array); higher = stronger binding",
  "conditions_in_all_cases": "glycan notation: IUPAC condensed, linker removed",
  "key": {"Fuc(a1-2)Gal(b1-3)GalNAc": {"biological_target": "Fuc(a1-2)Gal(b1-3)GalNAc", "summary_of_the_method": "(§1)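 Columns mapping to the same glycan were averaged after glycan names were converted to IUPAC-condensed notation. The data come from 3228 arrays in the Consortium for Functional Glycomics database, limited to those with an available protein sequence. Binding is reported as a within-array Z-score averaged across arrays of one protein sequence and across linkers.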"}, "[1]": {"biological_target": "Fuc(a1-2)[Gal(a1-3)]Gal(b1-4)Glc", "summary_of_the_method": "as §1"}, "[2]": {"biological_target": "Fuc(a1-2)[Gal(a1-3)]Gal(b1-4)GlcNAc(b1-2)Man(a1-3)[Fuc(a1-2)[Gal(a1-3)]Gal(b1-4)GlcNAc(b1-2)Man(a1-6)]Man(b1-4)GlcNAc(b1-4)GlcNAc", "summary_of_the_method": "as §1"}, "[3]": {"biological_target": "Fuc(a1-2)[Gal(a1-4)]Gal(b1-4)GlcNAc", "summary_of_the_method": "as §1"}, "[4]": {"biological_target": "Fuc(a1-2)[GalNAc(a1-3)]Gal(b1-3)GalNAc(a1-3)[Fuc(a1-2)]Gal(b1-4)GlcNAc", "summary_of_the_method": "as §1"}, "[5]": {"biological_target": "Gal(a1-4)Gal(b1-3)GlcNAc(b1-2)Man(a1-3)[Gal(a1-4)Gal(b1-3)GlcNAc(b1-2)Man(a1-6)]Man(b1-4)GlcNAc(b1-4)GlcNAc", "summary_of_the_method": "as §1"}, "Gal(a1-6)Glc": {"biological_target": "Gal(a1-6)Glc", "summary_of_the_method": "as §1"}, "Gal(b1-2)Gal": {"biological_target": "Gal(b1-2)Gal", "summary_of_the_method": "as §1"}, "[6]": {"biological_target": "Gal(b1-3)Gal(b1-4)GlcNAc(b1-2)Man(a1-3)[Gal(b1-3)Gal(b1-4)GlcNAc(b1-2)Man(a1-6)]Man(b1-4)GlcNAc(b1-4)GlcNAc", "summary_of_the_method": "as §1"}, "Gal(b1-3)GalNAc": {"biological_target": "Gal(b1-3)GalNAc", "summary_of_the_method": "as §1"}, "[7]": {"biological_target": "Gal(b1-3)GlcNAc(b1-2)[Gal(b1-3)GlcNAc(b1-6)]Man(a1-6)[Gal(b1-3)GlcNAc(b1-2)Man(a1-3)]Man(b1-4)GlcNAc(b1-4)GlcNAc", "summary_of_the_method": "as §1"}, "[8]": {"biological_target": "Gal(b1-3)GlcNAc(b1-3)Gal(b1-4)Glc", "summary_of_the_method": "as §1"}, "[9]": {"biological_target": "Gal(b1-3)[Neu5Ac(a2-6)]GalNAc", "summary_of_the_method": "as §1"}, "[10]": {"biological_target": "Gal(b1-3)[Neu5Ac(b2-6)]GalNAc", "summary_of_the_method": "as §1"}, "Gal(b1-4)GlcNAc": {"biological_target": "Gal(b1-4)GlcNAc", "summary_of_the_method": "as §1"}, "[11]": {"biological_target": "Gal(b1-4)GlcNAc(b1-3)Gal(b1-4)Glc", "summary_of_the_method": "as §1"}, "[12]": {"biological_target": "Gal(b1-4)GlcNAc(b1-3)[Gal(b1-4)GlcNAc(b1-6)]Gal(b1-4)GlcNAc", "summary_of_the_method": "as §1"}, "[13]": {"biological_target": "Gal(b1-4)GlcNAc(b1-6)Gal(b1-4)GlcNAc", "summary_of_the_method": "as §1"}, "Gal3S(b1-3)GalNAc": {"biological_target": "Gal3S(b1-3)GalNAc", "summary_of_the_method": "as §1"}, "[14]": {"biological_target": "GlcNAc(a1-4)Gal(b1-4)GalNAc", "summary_of_the_method": "as §1"}, "[15]": {"biological_target": "GlcNAc(a1-4)Gal(b1-4)GlcNAc(b1-3)Gal(b1-4)Glc", "summary_of_the_method": "as §1"}, "[16]": {"biological_target": "GlcNAc(b1-2)Gal(b1-3)GalNAc", "summary_of_the_method": "as §1"}, "[17]": {"biological_target": "GlcNAc(b1-3)Gal(b1-3)GalNAc", "summary_of_the_method": "as §1"}, "GlcNAc(b1-3)GalNAc": {"biological_target": "GlcNAc(b1-3)GalNAc", "summary_of_the_method": "as §1"}, "Kdn(a2-3)Gal(b1-3)GalNAc": {"biological_target": "Kdn(a2-3)Gal(b1-3)GalNAc", "summary_of_the_method": "as §1"}, "Neu5Ac(a2-3)Gal": {"biological_target": "Neu5Ac(a2-3)Gal", "summary_of_the_method": "as §1"}, "[18]": {"biological_target": "Neu5Ac(a2-3)Gal(b1-3)GalNAc", "summary_of_the_method": "as §1"}, "[19]": {"biological_target": "Neu5Ac(a2-3)Gal(b1-3)GalNAc(b1-4)[Neu5Ac(a2-8)Neu5Ac(a2-3)]Gal(b1-4)Glc", "summary_of_the_method": "as §1"}, "[20]": {"biological_target": "Neu5Ac(a2-3)Gal(b1-4)GlcNAc", "summary_of_the_method": "as §1"}, "[21]": {"biological_target": "Neu5Ac(a2-3)Gal(b1-4)GlcNAc(b1-6)[Neu5Ac(a2-3)Gal(b1-3)]GalNAc", "summary_of_the_method": "as §1"}},
  "note": "The sample as a whole holds a higher share of the strongest signals than the screen did.",
  "data": [
    {"binder": "B1", "values": [
      {"measurement": "glycan array binding signal (z-score)", "setting": "Fuc(a1-2)Gal(b1-3)GalNAc", "result": 2.96},
      {"measurement": "glycan array binding signal (z-score)", "setting": "[1]", "result": -0.234},
      {"measurement": "glycan array binding signal (z-score)", "setting": "[2]", "result": -0.244},
      {"measurement": "glycan array binding signal (z-score)", "setting": "[3]", "result": -0.242},
      {"measurement": "glycan array binding signal (z-score)", "setting": "[4]", "result": -0.246},
      {"measurement": "glycan array binding signal (z-score)", "setting": "[5]", "result": -0.221},
      {"measurement": "glycan array binding signal (z-score)", "setting": "Gal(a1-6)Glc", "result": -0.248},
      {"measurement": "glycan array binding signal (z-score)", "setting": "Gal(b1-2)Gal", "result": -0.207},
      {"measurement": "glycan array binding signal (z-score)", "setting": "[6]", "result": -0.225},
      {"measurement": "glycan array binding signal (z-score)", "setting": "Gal(b1-3)GalNAc", "result": 3.97},
      {"measurement": "glycan array binding signal (z-score)", "setting": "[7]", "result": -0.179},
      {"measurement": "glycan array binding signal (z-score)", "setting": "[8]", "result": -0.23},
      {"measurement": "glycan array binding signal (z-score)", "setting": "[9]", "result": 4.09},
      {"measurement": "glycan array binding signal (z-score)", "setting": "[10]", "result": -0.25},
      {"measurement": "glycan array binding signal (z-score)", "setting": "Gal(b1-4)GlcNAc", "result": -0.237},
      {"measurement": "glycan array binding signal (z-score)", "setting": "[11]", "result": -0.235},
      {"measurement": "glycan array binding signal (z-score)", "setting": "[12]", "result": -0.264},
      {"measurement": "glycan array binding signal (z-score)", "setting": "[13]", "result": -0.224},
      {"measurement": "glycan array binding signal (z-score)", "setting": "Gal3S(b1-3)GalNAc", "result": 5.01},
      {"measurement": "glycan array binding signal (z-score)", "setting": "[14]", "result": 0.868},
      {"measurement": "glycan array binding signal (z-score)", "setting": "[15]", "result": -0.223},
      {"measurement": "glycan array binding signal (z-score)", "setting": "[16]", "result": 2.86},
      {"measurement": "glycan array binding signal (z-score)", "setting": "[17]", "result": 2.84},
      {"measurement": "glycan array binding signal (z-score)", "setting": "GlcNAc(b1-3)GalNAc", "result": 1.62},
      {"measurement": "glycan array binding signal (z-score)", "setting": "Kdn(a2-3)Gal(b1-3)GalNAc", "result": 3.63},
      {"measurement": "glycan array binding signal (z-score)", "setting": "Neu5Ac(a2-3)Gal", "result": -0.232},
      {"measurement": "glycan array binding signal (z-score)", "setting": "[18]", "result": 4.27},
      {"measurement": "glycan array binding signal (z-score)", "setting": "[19]", "result": -0.198},
      {"measurement": "glycan array binding signal (z-score)", "setting": "[20]", "result": -0.251},
      {"measurement": "glycan array binding signal (z-score)", "setting": "[21]", "result": 1.16}
    ]}
  ]
}
